Jurkat NFkB inh = inhibitors of the PMA/ionomycin-induced NF-kB reporter in Jurkat cells; PMA/ionomycin-induced NF-kB luciferase reporter, luminescence; inhibition, % at 4 µM; 330,000 compounds, 0.53% hits; AID 435003; in the data active = inhibition above about 50%
SMARCA2 act = SMARCA2 function activation, primary screen; 370,000 compounds, 1% hits; activation, % at 9.1 µM; MG213 cells, MMTV-luciferase reporter, dexamethasone, overnight; in the data active = activation above about 7.8%;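 also: 0% = vehicle wells and 100% = reference activator wells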
697 NFkB inh = inhibitors of the PMA/ionomycin-induced NF-kB reporter in 697 B cells; 330,000 compounds, 0.33% hits; 697 B-cell NF-kB luciferase reporter, 16 h; inhibition, % at 4 µM; AID 435022; in the data active = inhibition above about 35%
Gli-Sufu block = Gli-Sufu pathway antagonism; Sufu-KO-LIGHT fibroblasts, Gli luciferase reporter luminescence; 340,000 compounds, 0.74% hits; inhibition, % at 5 µM; AID 588413;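 active = inhibition above about 55%, limit read from the data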;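 also: 0% = DMSO-treated cells and 100% = wells with medium but no cells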
esBAF inh = inhibitors of esBAF chromatin remodeling in mouse ES cells | Bmi1-luciferase knock-in reporter, 24 h; 100% = twice the neutral-well signal | reporter increase, % at 12.5 µM | 350,000 compounds, 2% hits | AID 602393; in the data active = activation above about 40%;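 also: 0% = median of the plate's neutral control wells and 100% = double that signal; a rise in the Bmi1 reporter signal indicates esBAF inhibition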
Gli-Sufu confirm = confirmation of Gli-SUFU pathway antagonists. shares compounds with Gli-Sufu block. Sufu-KO-LIGHT cells, Gli luciferase reporter, luminescence. inhibition, % at 5 µM. 2,500 compounds, 40% hits. AID 602428;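 active = mean inhibition at 5 µM reaching about 45%, limit read from the data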;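 also: plate controls were DMSO-treated cells for no effect and wells lacking cells for full effect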
SufuKO cytotox = cytotoxicity counter-screen for Gli-SUFU antagonists; 2,500 compounds, 32% hits; Sufu-KO-LIGHT cells cytotoxicity, ATP luminescence; AID 651994; cytotoxicity, % at 5 µM; shares compounds with Gli-Sufu block;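 active = mean cytotoxicity at 5 µM above about 25%, limit read from the data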;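 also: cells exposed to compound overnight for roughly 16 to 18 hours; plate controls were DMSO wells with cells for no effect and medium without cells for full effect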
Wnt3a counter = Wnt3a reporter inhibition counter-screen | 2,500 compounds, 20% hits | inhibition, % at 6.25 µM | AID 651995 | shares compounds with Gli-Sufu block | Wnt-LIGHT cells, Wnt3a-driven luciferase reporter, luminescence;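 active = mean inhibition above about 25%, limit read from the data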
The depositor's hits bear a star; . = no result shown. Sampled rows, rich in hits. Any-hit rate of the full collection: about 3.3%.

SMILES	Jurkat NFkB inh	SMARCA2 act	697 NFkB inh	Gli-Sufu block	esBAF inh	Gli-Sufu confirm	SufuKO cytotox	Wnt3a counter
CNc1ccccc1C(C)(C)c1cc(-c2cccc(Br)c2)no1	31	-5	-34	71*	-79	75*	17	26*
COc1cc(OC)c2c(-c3cccc(-c4ccc(C(C)=O)cc4)c3)cc(=O)oc2c1	.	.	-36	12	-5	.	.	.
C[C@H](O)C#Cc1cnc2c(c1)C(=O)N([C@H](C)CO)C[C@H](C)[C@@H](CN(C)Cc1ccc(-c3ccccc3)cc1)O2	.	.	.	.	-20	.	.	.
FC(F)(F)c1ccc(N2CCN(c3cc(-c4ccccc4)nc4ncnn34)CC2)nc1	20	-1	-10	57*	5	49*	10	-64
COc1ccccc1-c1cnc2c(c1)C(=O)N([C@H](C)CO)C[C@H](C)[C@H](CN(C)Cc1cncnc1)O2	.	.	.	.	-9	.	.	.
CC(=O)Cn1cnc2sc(-c3ccccc3)cc2c1=O	-88	3	-119	-86	.	.	.	.
CCCNC(=O)c1ccc(N2CCC3(CC2)CC(c2ccccc2)=NO3)c(NC(=O)c2cccc(C)c2)c1	25	0	-25	52	14	25	15	-108
C[C@@H]1CN([C@@H](C)CO)C(=O)c2cc(NS(=O)(=O)c3ccccc3)ccc2O[C@@H](C)CCCCO[C@@H]1CN(C)C(=O)CCCN(C)C	.	.	.	.	4	.	.	.
O=C(C[C@H]1C[C@@H]2c3cc(NC(=O)Nc4ccc(F)cc4)ccc3O[C@@H]2[C@H](CO)O1)NC1CCCCC1	.	.	.	.	4	.	.	.
O=C(Cc1ccccc1)N1C[C@H]2[C@@H](c3ccccc31)[C@@H](CO)N2C(=O)C1CCCC1	.	.	.	.	-5	.	.	.
Cn1c(=O)c2c(nc(NCc3ccc4c(c3)OCO4)n2Cc2ccccc2)n(C)c1=O	10	0	2	64*	-6	62*	32*	8
Cc1c(NC(=S)NC(NC(=O)C(C)(C)C)C(Cl)(Cl)Cl)c(=O)n(-c2ccccc2)n1C (stereo not given)	-9	0	2	51	.	25	1	6
COc1ccccc1N1CCN(CC(O)c2c(C)[nH]c3ccccc23)CC1 (stereo not given)	-4	-4	16	61*	1	20	21	-29
Cc1nnc(N/N=C/c2cc([N+](=O)[O-])c(N3CCC(C)CC3)cc2N2CCC(C)CC2)n1N	6	-4	2	85*	-18	87*	36*	-22
CCOC(=O)c1c(C)[nH]c(C(=O)Cn2nnc(-c3ccc(Cl)cc3)n2)c1C	-18	1	9	56*	3	12	13	-11
CCC(=O)N1[C@@H](CO)[C@@H]2c3ccccc3N(C(=O)Nc3cccc(Cl)c3)C[C@@H]21	.	.	.	.	3	.	.	.
CC(C)(C)c1ccc(-n2ncc3c2CCCC3NC(=O)c2ccncc2)cc1 (stereo not given)	32	-3	-19	51	-21	28	20	-68
Cc1cccc(NC(=O)Cn2cc(C(=O)C3CC3)c3ccccc32)c1C	15	-1	8	80*	-22	83*	33*	-13
CCCC(=O)Nc1ccc2c(c1)C(=O)N(C)C[C@H](OC)[C@H](C)CN(S(=O)(=O)c1cn(C)cn1)[C@@H](C)CO2	.	.	.	.	-7	.	.	.
Cc1nc(NCCc2ccc(S(N)(=O)=O)cc2)c2c(C)c(C)sc2n1	8	-3	-26	63*	-31	59*	39*	25
O=C(NCc1cc2ccccc2[nH]1)C1CCC(=O)N(CCCN2CCCC2=O)C1 (stereo not given)	-10	1	-22	59*	1	14	14	-57
Cc1cccc(C)c1NC1=C(Cl)C(=O)OC1OC(C)C (stereo not given)	-2	-1	-7	52	.	19	-6	11
CC(=O)N(C)C[C@@H]1Oc2cc(C#CCC(C)C)ccc2S(=O)(=O)N([C@H](C)CO)C[C@@H]1C	.	.	.	.	1	.	.	.
CCCC#Cc1cnc2c(c1)C(=O)N([C@H](C)CO)C[C@@H](C)[C@H](CN(C)C(=O)c1cccnc1)O2	.	.	.	.	12	.	.	.
C(#Cc1ccccc1)C[N+]1(CC#Cc2cccc3ccccc23)CCCC1	24	-5	-15	82*	.	83*	19	4
SMILES	Jurkat NFkB inh	SMARCA2 act	697 NFkB inh	Gli-Sufu block	esBAF inh	Gli-Sufu confirm	SufuKO cytotox	Wnt3a counter
CC(C)(C)C(=O)Nc1cc(S(=O)(=O)N2CCCCC2)ccc1N1CCCCC1	12	-2	8	55	0	27	0	-18
Cc1ccc(C)[n+](CC(=O)c2ccc(-c3ccccc3)cc2)c1	19	-1	-9	56*	.	36	16	-21
S=C(Nc1ccccc1)Nc1ccc(OCc2ccc(Cl)cc2Cl)cc1	-2	-10	4	58*	-75	68*	29*	103*
Cc1ccc(-c2cc3cccc[n+]3cc2-c2ccc(C)cc2)cc1	50	-9	-81	86*	.	89*	27*	48*
O=C(NC1Cc2ccccc2C1)[C@H]1[C@H](CO)[C@H]2Cn3c(ccc(C4=CCCCC4)c3=O)[C@@H]1N2	.	.	.	.	3	.	.	.
COc1ccc(-c2nsc3c(N4CCCCC4C)ncnc23)cc1 (stereo not given)	42	-10	16	81*	.	91*	47*	105*
CCCC#Cc1ccc2c(c1)O[C@H](CN(C)C(=O)CN(C)C)[C@H](C)CN([C@H](C)CO)S2(=O)=O	.	.	.	.	-2	.	.	.
Cc1noc(C)c1NC(=O)Nc1ccc2c(c1)C(=O)N([C@@H](C)CO)C[C@H](C)[C@@H](CN(C)Cc1ccccc1)OCCCC[C@@H](C)O2	.	.	.	.	3	.	.	.
O=S(=O)(c1ccc(Br)cc1)c1nc(-c2ccco2)oc1NCC1CCCO1 (stereo not given)	14	1	29	62*	.	21	15	6
Cc1ccc(C(=O)Nc2cccc(C(=O)NC3CCCCC3)c2)cc1	-14	-1	-42	-5	3	.	.	.
C[C@@H]1CN([C@H](C)CO)C(=O)c2cccc(NS(=O)(=O)c3cccs3)c2O[C@H]1CN(C)C	.	.	.	.	-6	.	.	.
Cc1ccc(C(=O)N2CCN3C(=O)c4ccccc4C23c2ccc(Cl)cc2)cc1 (stereo not given)	24	-1	-8	56*	.	61*	10	-23
CCC1CCCCN1CCCNC(=O)Cn1c(=O)c2cccn2c2cccnc21 (stereo not given)	-16	0	-59	69*	0	24	2	15
CCN1CCCC1CNc1ncnc2c1[nH]c1ccc(Cl)cc12 (stereo not given)	-27	1	-28	52	11	40	13	-95
CCCCCCCC/C=C\CCCCCCCC(=O)NCCO	10	-1	8	-7	-6	.	.	.
CO[C@@H]1CN(C)C(=O)c2ccc(NS(=O)(=O)c3ccccc3C)cc2OC[C@@H](C)N(S(C)(=O)=O)C[C@H]1C	.	.	.	.	1	.	.	.
CC1(C)CC(N2CCCC2)=CC(=[N+]2CCCC2)C1	36	-3	20	82*	.	86*	34*	35*
